Data on 8 molecules can be found in PubChem BioAssay (Tox21).

A number with no mark means an inactive call. Results filed as inconclusive are left out. The source made the active and inactive calls. Unless noted, calls follow the shape of the dose curve; as a rule, active = well fitted curve in the direction sought with a large enough effect in the repeat runs; inconclusive = weak or mixed curves; inactive = no such curve, though single readings can be large; an effect the other way counts as inactive or inconclusive.

Experiment [1] is described as follows: qHTS assay to identify small molecule agonists of the hypoxia (HIF-1) signaling pathway - cell viability counter screen (AID 1224844; calls by dose curve; also: nearly all actives have a fitted effect of over 50% in size). A digest of the protocol: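 Same wells as the HIF-1 reporter screen; ME-180 cells carrying HRE-bla, 17 hr treatment at 37C; CellTiter-Glo luminescence read after 30 min at room temperature.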
A short description of experiment [2]: qHTS assay to identify small molecule agonists of H2AX (AID 1224845; active = well fitted activation curve with a large enough effect in the signal ratio in the repeat runs, not every such curve was filed as active; the % refers to the signal ratio). The gist of the method: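 Wild-type CHO-K1 cells, plated overnight, exposed 3hr at 37C to 15 concentrations (0.76% DMSO final). Lysed, then HTRF anti-pH2AX (S139) cryptate and anti-H2AX-d2 antibodies, 24 hr room temperature; 665/620 nm emission read.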
(In general: In qHTS, concentration-response curves come from the screen itself.)

Experiment [3] in a line: qHTS assay to identify small molecule agonists of the hypoxia (HIF-1) signaling pathway (AID 1224846; active = well fitted activation curve with a large enough effect in the signal ratio in the repeat runs, not every such curve was filed as active; the % refers to the signal ratio; also: potency is read from the fitted curve at half-maximal effect). A digest of the protocol:
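In ME-180 cells bearing an HRE-bla construct, 17 h treatment with DMSO-dissolved compounds at 37C was followed by CCF4-AM loading to quantify reporter induction.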

Experiment [4] is described as follows: qHTS RealTime-Glo MT Cell Viability Assay in HepG2 cells - 24 hour (AID 1224867). Also: nearly all actives have a fitted effect of over 50% in size. The gist of the method:
(§1)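 qHTS, HepG2, 600 cells/well, RealTime-Glo (NanoLuc + prosubstrate) added with cells; 5 h preincubation; DMSO compound addition; 37 C; luminescence at 0/8/16/24/32/40 h.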

Experiment [5] in a line: qHTS RealTime-Glo MT Cell Viability Assay in HEK293 cells - 32 hour (AID 1224868). Also: top concentration of the series differs between compounds; nearly all actives have a fitted effect of over 50% in size. The gist of the method: (§2)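 Assay medium contained NanoLuc luciferase plus cell-permeant prosubstrate, added with HEK293 cells at 600 cells/well. After 5 h at 37 C/5% CO2 compounds were added; plates stayed at 37 C for 40 h with serial luminescence reads.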
A short description of experiment [6]: A CellTox Green Cytotoxicity Assay to monitor cytotoxicity in HEK293 cells - 0 hour (AID 1224869). Also: nearly all actives have a fitted effect of over 50% in size. The gist of the method:
(§3)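 Homogeneous no-lysis format: HEK293 cell suspension mixed with CellTox Green reagent, seeded, incubated 5 h at 37 C/5% CO2, then dosed by pintool with compound in DMSO.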

Experiment [7] in a line: qHTS RealTime-Glo MT Cell Viability Assay in HepG2 cells - 40 hour (AID 1224870). Also: nearly all actives have a fitted effect of over 50% in size. The gist of the method: (§4)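 HepG2 cells (600/well) mixed with RealTime-Glo MT reagent, settled 5 h at 37 C/5% CO2 before compound addition. Nonlytic NanoLuc luminescence from viable-cell prosubstrate reduction read repeatedly during 40 h treatment at 37 C.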
Experiment [8] is described as follows: A CellTox Green Cytotoxicity Assay to monitor cytotoxicity in HEK293 cells - 40 hour (AID 1224871). Also: nearly all actives have a fitted effect of over 45% in size. Also: potency is read from the fitted curve at half-maximal effect. The gist of the method: as §3
The nature of experiment [9]: qHTS RealTime-Glo MT Cell Viability Assay in HEK293 cells - 16 hour (AID 1224872). The gist of the method: as §2
Experiment [10] can be described thus: qHTS RealTime-Glo MT Cell Viability Assay in HepG2 cells - 8 hour (AID 1224873). Also: nearly all actives have a fitted effect of over 55% in size. The gist of the method:
as §4

A short description of experiment [11]: qHTS RealTime-Glo MT Cell Viability Assay in HEK293 cells - 40 hour (AID 1224874). Also: nearly all actives have a fitted effect of over 50% in size. To be noted: RealTime-Glo luminescence; max response: hits give low values. A digest of the protocol:
(§5)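 Measured as luminescence from the same continuously cultured HEK293 wells at successive time points (0, 8, 16, 24, 32, 40 h) after compound addition. Reagent present from seeding; dosing at 5 h; incubation 37 C.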

Experiment [12] is described as follows: A CellTox Green Cytotoxicity Assay to monitor cytotoxicity in HEK293 cells - 24 hour (AID 1224875). Also: nearly all actives have a fitted effect of over 45% in size. Also: potency is read from the fitted curve at half-maximal effect. The gist of the method: as §3
Experiment [13] can be described thus: A CellTox Green Cytotoxicity Assay to monitor cytotoxicity in HepG2 cells - 16 hour (AID 1224876). Also: nearly all actives have a fitted effect of over 45% in size. Also: potency is read from the fitted curve at half-maximal effect. The gist of the method:
(§6)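 Fluorescent DNA-binding dye, 600 HepG2 cells/well, 5 h preincubation then compound in DMSO; same plates read at 0–40 h, 37 C.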

A short description of experiment [14]: qHTS RealTime-Glo MT Cell Viability Assay in HepG2 cells - 32 hour (AID 1224877). Also: nearly all actives have a fitted effect of over 55% in size. A digest of the protocol:
as §1

Experiment [15] in a line: A CellTox Green Cytotoxicity Assay to monitor cytotoxicity in HepG2 cells - 24 hour (AID 1224878). Also: nearly all actives have a fitted effect of over 45% in size. Also: potency is read from the fitted curve at half-maximal effect. The gist of the method: as §6
The nature of experiment [16]: A CellTox Green Cytotoxicity Assay to monitor cytotoxicity in HepG2 cells - 40 hour (AID 1224879). Also: nearly all actives have a fitted effect of over 40% in size. Also: potency is read from the fitted curve at half-maximal effect. A digest of the protocol: as §6
Experiment [17] is described as follows: qHTS RealTime-Glo MT Cell Viability Assay in HEK293 cells - 0 hour (AID 1224880). A digest of the protocol: as §5
A short description of experiment [18]: qHTS assay to identify small molecule antagonists of the estrogen related receptor (ERR) signaling pathway from Tox21 library (AID 1224848). Also: nearly all actives have a fitted effect of over 50% in size. Also: potency is read from the fitted curve at half-maximal effect. The gist of the method: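 Compounds dissolved in DMSO are pin-transferred onto ERR reporter cells (2,000 per well) that have settled for 6 h at 37 C. Plates then incubate 18 h at 37 C before ONE-Glo luciferase reagent and a luminescence read 30 min later.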

A short description of experiment [19]: qHTS assay to identify small molecule agonists of the estrogen related receptor (ERR) signaling pathway from Tox21 library (AID 1224849; calls by dose curve; also: nearly all actives have a fitted effect of over 15% in size). To be noted: ERR reporter cell line, ONE-Glo luciferase, 18 h; at 92.4 µM (top of the series) unless noted. The gist of the method:
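Reporter cells (ERR, NTP source) treated with Tox21 10K compounds 18 h, 37 C. Readout: ONE-Glo luminescence, 30 min RT.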

Experiment [20] in a line: qHTS assay to identify small molecule agonists of H2AX - cell viability counter screen (AID 1224847; calls by dose curve; also: top concentration of the series differs between compounds; nearly all actives have a fitted effect of over 30% in size). A digest of the protocol:
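Cells plated first: CHO-K1, 1000 per well in 10% FBS medium, incubated overnight at 37C. Then 15-point compound titration added (final DMSO 0.76%) for 3 hr. Finally CellTiter-Glo added and luminescence read.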
% is scaled to controls: 0 for no effect and ±100 for the full control effect.

`O=C(NCCO[N+](=O)[O-])c1cccnc1`: the Potency result in [1], in experiment [2], in experiment [3], in [4], in experiment [5] and in experiment [6] was “inactive” throughout. Moreover, the Potency result in experiment [7], in experiment [8], in [9], in experiment [10], in experiment [12] and in experiment [13] was “inactive” in each case. In addition, the Potency result in experiment [14], in [15], in [16] and in [17] was “inactive” throughout. Also, the max response in experiment [11] was 0.0315%.

For `Cc1cccc(Nc2ccccc2)c1`, the Potency result in experiment [1], in [2], in experiment [3], in experiment [4], in experiment [5] and in [6] was “inactive” in each case. In addition, the Potency entry in [7], in experiment [14] and in experiment [17] was “inactive” throughout. Moreover, the Potency is 34.7 µM (active) in [8]; 38.9 µM (active) in experiment [12]; 43.6 µM (active) in experiment [13]; 38.9 µM (active) in [15]; 38.9 µM (active) in [16]. Besides, the max response in [11] is -10.8%.

With `CC1=CC[C@H](C(C)C)C=C1`, the Potency entry in experiment [1], in [2], in experiment [3], in [5], in [6] and in experiment [7] was “inactive” each time. In addition, the Potency result in [9], in experiment [10], in experiment [12], in experiment [13], in [14] and in [15] was “inactive” each time. Moreover, the Potency result in [16] and in [17] was “inactive” throughout. Further, the max response in [11] is -3.46%.

As for `Cc1oc2c(NC(=O)c3c(Cl)cccc3Cl)cccc2c1C(C)(C)O`, the Potency entry in experiment [1], in experiment [2], in experiment [4], in experiment [6], in experiment [8] and in [12] was “inactive” each time. Besides, the Potency entry in [15] was “inactive”. Further, the Potency in experiment [3] is 17.4 µM (active); in experiment [18], 30.6 µM (active); in experiment [16], 38.9 µM (active). In addition, the activity change, positive = activation in experiment [19] was -55.8%.

For the molecule `O=C1CCCCCCCCCCCC(=O)OCCO1`, the Potency result in experiment [1], in [2], in [3], in experiment [18], in experiment [4] and in experiment [5] was “inactive” each time. Besides, the Potency entry in experiment [6], in experiment [7], in experiment [9], in experiment [10], in experiment [12] and in [13] was “inactive” in each case. In addition, the Potency entry in experiment [14] and in experiment [17] was “inactive” in each case. In addition, the activity change, positive = activation in experiment [19] was 1.67%. The Potency in [8] was 54.9 µM (active). Besides, the max response in experiment [11] is -16%.

Turning to `NS(=O)(=O)c1ccc(N2CCCCS2(=O)=O)cc1`, the Potency result in experiment [1], in [2], in experiment [20], in experiment [18], in [4] and in experiment [5] was “inactive” throughout. Also, the Potency entry in experiment [6], in [7], in experiment [9], in experiment [10], in experiment [12] and in [13] was “inactive” throughout. Besides, the Potency result in [14], in experiment [15], in experiment [16] and in experiment [17] was “inactive” in each case. In addition, the activity change, positive = activation in experiment [19] is 5.22% [at 42.5 µM]. Further, the max response in experiment [11] was -0.0797%.

On to `CC(C)OC(=O)C(C)N(C(=O)c1ccccc1)c1ccc(F)c(Cl)c1` (centres undefined), for which the Potency entry in [1], in experiment [2], in experiment [4], in [5], in experiment [6] and in experiment [7] was “inactive” throughout. Moreover, the Potency result in [8], in experiment [10], in [12], in experiment [13], in experiment [14] and in [15] was “inactive” throughout. Further, the Potency entry in experiment [16] is “inactive”. The Potency in [18] was 17.2 µM (active). In addition, the activity change, positive = activation in experiment [19] is -51.7%. For the same molecule, in experiment [11], the max response is -29.8%.

Consider `Clc1ccc(Cn2c(CN3CCCC3)nc3ccccc32)cc1`, for which the Potency result in experiment [1], in experiment [2], in experiment [20], in [7], in experiment [12] and in [13] was “inactive” in each case. Besides, the Potency entry in experiment [14], in experiment [15], in experiment [16] and in [17] was “inactive” throughout.
